Measurements from the supplement of paper PMC8728848.
This is one part of a sample in which the strongest signals are shown more often than they occur.

Tests used:
Assay in all cases: glycan array binding signal (z-score within array); higher = stronger binding
Conditions in all cases: glycan notation: IUPAC condensed, linker removed
[1] = biological target: Fuc(a1-2)Gal(b1-3)GalNAc
Method in brief: (§1)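 From the Consortium for Functional Glycomics database, 3228 arrays were curated, keeping only those whose protein sequence was available. Binding is given as a within-array Z-score averaged across arrays sharing a protein sequence and across linkers. Negative Z-scores can be read as non-binding.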

[2] = biological target: Fuc(a1-2)Gal(b1-3)GalNAc(a1-3)[Fuc(a1-2)]Gal(b1-4)GlcNAc
Method in brief: as §1

[3] = biological target: Fuc(a1-2)Gal(b1-4)GlcNAc
Method in brief: as §1

[4] = biological target: Fuc(a1-2)Gal(b1-4)GlcNAc(b1-2)Man(a1-3)[Fuc(a1-2)Gal(b1-4)GlcNAc(b1-2)Man(a1-6)]Man(b1-4)GlcNAc(b1-4)[Fuc(a1-6)]GlcNAc
Method in brief: as §1

[5] = biological target: Fuc(a1-2)Gal(b1-4)[Fuc(a1-3)]GlcNAc
Method in brief: as §1

[6] = biological target: Fuc(a1-2)Gal(b1-4)[Fuc(a1-3)]GlcNAc(b1-3)Gal(b1-4)[Fuc(a1-3)]GlcNAc(b1-3)Gal(b1-4)[Fuc(a1-3)]GlcNAc
Method in brief: as §1

[7] = biological target: Fuc(a1-2)Gal6S(b1-4)Glc
Method in brief: as §1

[8] = biological target: Fuc(a1-2)[Gal(a1-3)]Gal(b1-3)GlcNAc(b1-2)Man(a1-3)[Fuc(a1-2)[Gal(a1-3)]Gal(b1-3)GlcNAc(b1-2)Man(a1-6)]Man(b1-4)GlcNAc(b1-4)GlcNAc
Method in brief: as §1

[9] = biological target: Fuc(a1-2)[GalNAc(a1-3)]Gal
Method in brief: as §1

[10] = biological target: Fuc(a1-2)[GalNAc(a1-3)]Gal(b1-3)GlcNAc(b1-3)GalNAc
Method in brief: as §1

[11] = biological target: Fuc(a1-2)[GalNAc(a1-3)]Gal(b1-4)GlcNAc(b1-3)Gal(b1-4)GlcNAc(b1-3)Gal(b1-4)GlcNAc
Method in brief: as §1

[12] = biological target: Fuc(a1-3)[Gal(b1-4)]GlcNAc(b1-4)Gal(b1-4)[Fuc(a1-3)]GlcNAc
Method in brief: as §1

[13] = biological target: Fuc(a1-3)[Gal(b1-4)]GlcNAc(b1-6)GalNAc
Method in brief: as §1

[14] = biological target: Gal(a1-4)Gal(b1-4)GlcNAc
Method in brief: as §1

[15] = biological target: Gal(b1-3)GlcNAc
Method in brief: as §1

[16] = biological target: Gal(b1-3)GlcNAc(b1-3)GalNAc
Method in brief: as §1

[17] = biological target: Gal(b1-4)Glc6S
Method in brief: as §1

[18] = biological target: Gal(b1-4)GlcNAc(b1-2)Man(a1-3)[Man(a1-6)]Man(b1-4)GlcNAc(b1-4)GlcNAc
Method in brief: as §1

[19] = biological target: Gal(b1-6)Gal
Method in brief: as §1

[20] = biological target: Gal3S(b1-3)[Fuc(a1-4)]GlcNAc
Method in brief: as §1

[21] = biological target: Gal3S6S(b1-4)GlcNAc
Method in brief: as §1

[22] = biological target: Gal3S6S(b1-4)GlcNAc6S
Method in brief: as §1

[23] = biological target: GalNAc(b1-3)GalNAc
Method in brief: as §1

[24] = biological target: Glc(a1-4)Glc(a1-4)Glc(a1-4)Glc
Method in brief: as §1

[25] = biological target: Glc(b1-4)Glc
Method in brief: as §1

[26] = biological target: GlcNAc(b1-2)[GlcNAc(b1-4)]Man(a1-3)[GlcNAc(b1-2)Man(a1-6)]Man(b1-4)GlcNAc(b1-4)GlcNAc
Method in brief: as §1

[27] = biological target: GlcNAc(b1-3)Gal(b1-4)Glc
Method in brief: as §1

[28] = biological target: GlcNAc(b1-3)GalNAc
Method in brief: as §1

[29] = biological target: GlcNAc(b1-3)Man
Method in brief: as §1

[30] = biological target: GlcNAc(b1-3)[GlcNAc(b1-6)]GalNAc
Method in brief: as §1

B1: PpFlo3 (Pichia pastoris) (protein)
chain: MGSSHHHHHHSSGLVPRGSHMQESGNGTTSDTAYACDIGATPFDGFNATIYQYQASDDNSIQDPVFMSTGYLQRNQLHSTTGVTNPGFNIFTAGVATTTLYGIPNVNYQNMLLELKGYFRADASGNYGLSLRNIDDSAILFFGRETAFECCNENLIPLDEAPTDYSLFTIKEGEASTNPDSYTYTQYLEAGRYYPVRTFFANIRTRAVFNFTMTLPDGSELTDFQNYIFQFGALNQ
[1]
  glycan array binding signal (z-score): -0.256
[2]
  glycan array binding signal (z-score): -0.217
[3]
  glycan array binding signal (z-score): -0.242
[4]
  glycan array binding signal (z-score): -0.263
[5]
  glycan array binding signal (z-score): 4.84
[6]
  glycan array binding signal (z-score): 4.32
[7]
  glycan array binding signal (z-score): -0.279
[8]
  glycan array binding signal (z-score): -0.259
[9]
  glycan array binding signal (z-score): -0.298
[10]
  glycan array binding signal (z-score): -0.014
[11]
  glycan array binding signal (z-score): -0.303
[12]
  glycan array binding signal (z-score): 2.75
[13]
  glycan array binding signal (z-score): -0.238
[14]
  glycan array binding signal (z-score): -0.139
[15]
  glycan array binding signal (z-score): -0.201
[16]
  glycan array binding signal (z-score): -0.296
[17]
  glycan array binding signal (z-score): 4.38
[18]
  glycan array binding signal (z-score): -0.233
[19]
  glycan array binding signal (z-score): -0.281
[20]
  glycan array binding signal (z-score): 5.08
[21]
  glycan array binding signal (z-score): -0.27
[22]
  glycan array binding signal (z-score): -0.269
[23]
  glycan array binding signal (z-score): 5.1
[24]
  glycan array binding signal (z-score): -0.242
[25]
  glycan array binding signal (z-score): -0.246
[26]
  glycan array binding signal (z-score): 4.67
[27]
  glycan array binding signal (z-score): -0.291
[28]
  glycan array binding signal (z-score): -0.266
[29]
  glycan array binding signal (z-score): 6.76
[30]
  glycan array binding signal (z-score): 1.75
